Data published in PubChem BioAssay (Tox21).
Results filed as inconclusive are left out. Active and inactive are the calls of the source. Calls follow the shape of the dose curve; as a rule, active = well fitted activation curve with a large enough effect in the repeat runs; inconclusive = weak or mixed curves; inactive = flat fitted curve, though single readings scatter.

Assay: A CellTox Green Cytotoxicity Assay to monitor cytotoxicity in HepG2 cells - 16 hour (AID 1224876); also: nearly all actives have a fitted effect of over 45% in size
Details: CellTox Green fluorescence; series mostly up to 76.8 µM
Excerpt: National Center for Advancing Translational Sciences [NCATS]
NIH Chemical Genomics Center [NCGC]
U.S. Environmental Protection Agency [EPA]
National Institutes of Environmental Health Sciences [NIEHS]
National Toxicology Program [NTP]
Cell-based models are critical for drug discovery. Determining the natural cytotoxic effects resulting from test compounds is an essential research activity. A CellTox Green Cytotoxicity Assay to monitor cytotoxicity in real time of continues cell culture during 40 hours of the compound treatment was used to screen Tox21 10K library compounds in HepG2 cells. CellTox Green Cytotoxicity Assay is a nonlytic, homogeneous, biofluorescent method to measure cytotoxicity in cell culture after experimental manipulation. The assay system uses a proprietary asymmetric cyanine dye that is excluded from viable cells but preferentially stains the dead cell's DNA. […] Viable cells produce no appreciable increases in fluorescence. Therefore, the fluorescence signal produced by the binding interaction with dead cell DNA is proportional to cytotoxicity.
The mixture of HepG2 cell suspension and reagents were dispensed at 600cells/6 ul/well in 1536-well tissue culture treated black solid bottom plates using a Multidrop dispenser. After the assay plates were incubated at a 37 C/5% CO2 incubator for 5 hours, 23 nL of compounds dissolved in DMSO, positive and negative controls was transferred to the assay plate by a pintool work station. The plates were incubated at 37 C for 40 hours. The fluorescence intensity were measured at 0h, 8h, 16h, 24h, 32h and 40h time points using ViewLux plate reader during compound treatment.

SMILES | outcome
CCCCCCCC=O | inactive
CCCCCCCCCCCCCCCC(=O)OC(C)C | inactive
CC(C)(C)c1cc(Cc2cc(C(C)(C)C)c(O)c(C(C)(C)C)c2)cc(C(C)(C)C)c1O | inactive
CC(C)CC(=O)CC(C)CC(C)C (stereo not given) | inactive
CC(O)CC(C)(C)O (stereo not given) | inactive
CSc1ccc(Cl)cc1 | inactive
C=CCc1ccc(OC)c(OC)c1 | inactive
CC(C)OP(=O)(CP(=O)(OC(C)C)OC(C)C)OC(C)C | inactive
O=C(O)Cn1c(=O)n(Cc2ccc(Br)cc2F)c(=O)c2ccc(Cl)cc21 | inactive
CN(C)CCOC(=O)COc1ccc(Cl)cc1 | inactive
CCCOC(=O)c1ccccc1 | inactive
Cc1ccc(S(=O)(=O)N=C=O)cc1 | inactive
CCO[Si](CCC#N)(OCC)OCC | inactive
CC(C)OC(=O)COc1ccc(Cl)cc1Cl | inactive
OCc1cccc(Oc2ccccc2)c1 | inactive
O=C(O)/C=C/C(=O)O | inactive
COCCOC(=O)c1ccccc1C(=O)OCCOC | inactive
C=CCCCCCCCCC(=O)O | inactive
CCc1ccccc1CC | inactive
CCCCC(C=O)CC (stereo not given) | inactive

SMILES | outcome
O=[N+]([O-])c1ccc2nc[nH]c2c1 | inactive
Cc1ccc([N+](=O)[O-])cc1S(=O)(=O)O | inactive
CCCCOC(=O)c1ccc(N)cc1 | inactive
CC(C)c1cccc(C(C)C)c1 | inactive
c1ccc(Oc2ccccc2)cc1 | inactive
CC(C)CCCCCCCOC(=O)CCCCC(=O)OCCCCCCCC(C)C | inactive
COc1ccc([N+](=O)[O-])cc1N | inactive
CNC(=S)N(C)C | inactive
O=C(O)c1ccccc1C(=O)O | inactive
OCc1ccccc1 | inactive
CC(=O)OC1CC(C)OC(C)O1 (stereo not given) | inactive
NCCNCCN | inactive
CC(CCl)OP(=O)(OC(C)CCl)OC(C)CCl (stereo not given) | inactive
CN(C)c1ccc(O)c2c1C[C@H]1C[C@H]3[C@H](N(C)C)C(=O)C(C(N)=O)=C(O)[C@@]3(O)C(=O)C1=C2O | inactive
CC(=O)c1ccc(O)cc1 | inactive
CC(C)(Oc1ccc(CCNC(=O)c2ccc(Cl)cc2)cc1)C(=O)O | inactive
COC(=O)c1cccnc1 | inactive
c1ccc2c(c1)Cc1ccccc1-2 | inactive
O=S(=O)(O)c1ccccc1 | inactive
CCOC(=O)c1ccc(N)cc1 | inactive
